Source: PubChem
Pf Dd2 growth = qHTS Primary assay for Inhibitors of Plasmodium falciparum Dd2 growth in vitro; Potency, µM (doses to about 28.9 µM), inactives show top-dose activity, negative = inhibition, most hits filed as inhibitors; 120,000 compounds, 4.3% hits; AID 1347417, 2020; P. falciparum Dd2 growth, SYBR Green, 72 h; active = well fitted inhibition curve with a large enough effect;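 also: plate controls were DMSO vehicle for no effect and reference drug for full effect; nearly all actives have a fitted effect of over 65% in size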
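Readout: SYBR Green fluorescence, 485 nm excitation, 535 nm emission, after ~16 h lysis at 37C. Before that, Dd2-infected red cells (2.5% hematocrit) grew 72 h with compound, 29 uM top final concentration.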
An asterisk follows results filed as active; i = inactive; [ ] = dose if it differs, or a comment. The full list was thinned out, with hits kept by preference. Potency is read from the fitted curve at half-maximal effect.

SMILES | Pf Dd2 growth
COc1ccc(N2CCN(S(=O)(=O)c3ccc(-c4ccno4)cc3OC)CC2)cc1 | 54%
CCOC(=O)c1c(C)[nH]c(CCC(=O)NCCCN2CCN(c3ccc(F)cc3)CC2)c1C | -17%
COc1ccc(Cl)cc1NC(=O)CCC1CCCN(C(=O)CCc2scnc2C)C1 (stereo not drawn) | -23%
CNC(=O)CCn1ncc2cc(OCc3ccccc3-c3cnc(OC)nc3)ccc21 | i
O=C1[C@H]2CN(Cc3ccc(Cl)cc3)C[C@H]2C(=O)N1Cc1ccc2c(c1)OCO2 | -4%
Cc1cc(=O)n(CC(=O)Nc2cccc(F)c2)c(-c2ccccc2)n1 | i
O=[S+]([O-])(c1ccncc1)c1nnn2c1nc(N1CCCCC1)c1ccccc12 | -15%
COc1ccc(C(=O)N2CCCCCCN(C)C(=O)[C@@H]3CCC[C@@H]32)cn1 | 0%
CN1CCCCCCN(C(=O)c2ccoc2)[C@H]2CCC[C@H]2C1=O | 3%
CN1CCCCCCN(C(=O)COc2ccc(F)cc2)[C@H]2CCC[C@H]2C1=O | -12%
CC(=O)Nc1cccc(C(=O)NC2CCCN(c3cc(-c4ccccc4)[nH]n3)C2)c1 (stereo not drawn) | i
CCOc1ccc(C2Cn3nnc(-c4nc(-c5ccc(C)cc5)no4)c3CO2)cc1 (stereo not drawn) | i
CN1CCN(S(=O)(=O)C2CCS(=O)(=O)C2)CC1 (stereo not drawn) | -5%
Cc1cccc(CNC(=O)c2ccc3c(c2)c(C)c(C)n3Cc2ccccc2)c1 | -3%
CCNC(=O)c1cc(NC(=O)CC)cc2nc(C)ccc12 | -16%
CN1C(=O)[C@H]2CN(Cc3cc(F)c(F)cc3F)C[C@H]2C1=O | i
COc1cccc(C(=O)N2C[C@@H](Oc3cccnc3)C[C@@H]2C(=O)N2CCOCC2)c1 | 6%
O=C(Nc1cccnc1)[C@@H]1C[C@@H](c2ccc(F)cc2)N(Cc2ccccc2)C1 | 7.1µM*
O=C(NCCc1ccccc1)c1ccc(CSc2nc3cccnc3n2Cc2ccc(F)cc2)cc1 | 8.9µM*
c1ccc(-c2noc(-c3cncnc3N3CCN(c4ccccc4)CC3)n2)cc1 | -11%
CC(=O)NC[C@@H]1C=C(C)[C@H](CC(=O)O)C[C@H]1C(C)C | 44%[44.1 µM]
Cc1ccccc1OCCCCn1c(C2CC(=O)N(c3ccccc3Cl)C2)nc2ccccc21 (stereo not drawn) | 14%
O=C1NCCCCCN(C(=O)Cc2cccnc2)[C@H]2CCC[C@@H]12 | 7%
O=C1NC(=NC2CCCC2)C2(CCN([S+](=O)([O-])c3cccc(C(F)(F)F)c3)C2)N1c1cc(F)cc(F)c1 (stereo not drawn) | 14%
CCOC(=O)c1ccccc1NC(=O)Cn1c2ncccc2c(=O)n1-c1ccccc1 | i
SMILES | Pf Dd2 growth
CC(C)CC(=O)N1CCc2nnc([C@@H]3C[C@@H](O)CN3C(C)C)n2CC1 | -2%
O=C1CC(c2ccccc2)N(C(=O)C2CC2)CCCN(C(=O)c2ccc3ccccc3n2)CCN1 (stereo not drawn) | -13%
COc1ccccc1NC(=O)N1CCc2cc(OC)c(OC)cc2C1CNC(=O)c1ccco1 (stereo not drawn) | 7.1µM*
Cc1cccc(C(=O)NC2CCN(c3cc(-c4ccc(F)cc4)[nH]n3)CC2)c1 | i
Cc1ccc(Cn2c(SCc3ccc(C(=O)NCCc4ccccc4)cc3)nc3ccncc32)cc1 | 6.3µM*
Cc1cccc(N2CCN(C(=O)C3CCCN(C(=O)c4cccnc4)CCC(=O)NCC3)CC2)c1 (stereo not drawn) | 6%
COc1ccc(NC(=O)c2cc3c(n2C)CCN(Cc2ccc(F)cc2)C3)cc1 | 2.5µM*
COc1ccc(-c2cc(N3CCCN(C(=O)c4ccc(C)nc4)CC3)n[nH]2)cc1 | i
Cc1ccn2c(Nc3ccc4c(c3)OCO4)c(-c3ccc(O)cc3)nc2c1 | 13µM*
CCOC(=O)c1c(C)[nH]c(C)c1S(=O)(=O)N(C)CC(=O)N1CCN(c2ccc(Cl)cc2)CC1 | i
NC(=O)C1(c2nc(C3CCOC3)nn2CC2CCCCC2)CC1 (stereo not drawn) | -14%
CCn1ccc(C(=O)N2CCCC(c3nnnn3C)C2)n1 (stereo not drawn) | 3%
CN1c2cc(C(=O)NC3CCCCC3)ccc2C(=O)N2CCCCCC21 (stereo not drawn) | i
CCCc1nnc(C[C@@H]2C[C@@H](C(C)C)[C@H](CN3CCC(CO)CC3)C=C2C)o1 | 10µM*
Cc1ccc(NC(=O)Cn2c(N3CCN(c4ccccc4)CC3)nc(C)cc2=O)c(C)c1 | -8%
CCOc1c(CN(C)C(=O)Cn2cccc(OC)c2=O)cccc1OC | -7%
Cc1cc(S(=O)(=O)C(CNC(=O)c2ccc(OC(C)C)cc2)c2cccs2)ccc1F (stereo not drawn) | 5µM*
Cn1cncc1C(=O)N1CC(F)(F)C[C@H]1c1nc(C2CC2)no1 | 34%
Cc1cc(C)c(CN2CCCC23Cc2ccccc2CNC3=O)c(C)c1 (stereo not drawn) | -5%
Oc1cccc(CN(Cc2ccsc2)Cc2ccco2)c1 | i
CCCC1=Nc2cc(C(=O)NCc3ccc(OC)cc3)ccc2Sc2ccc(C)cc21 | -2%
Cc1nc(C(=O)N2CCCC(CCc3cccc(C(F)(F)F)c3)C2)c(C)o1 (stereo not drawn) | i
Cc1cccc(C(=O)N2C(C(=O)NCC(C)C)COC23CCN(C(=O)c2ccc(F)cc2)CC3)c1 (stereo not drawn) | i
CC1=C(C(=O)Nc2ccc(C)cc2C)C(c2ccc(Cl)cc2)n2nc(C(=O)OC(C)C)nc2N1 (stereo not drawn) | -5%
COc1ccc(-c2noc(CC3CCN(C(=O)CCCc4ccccc4)CC3)n2)cc1 | -26%
SMILES | Pf Dd2 growth
CC(C)CCN1C(=O)CC[C@]2(C(=O)NC3CC3)CCCC[C@@H]12 | 25%
N#Cc1ccc(CN2CC3(C2)C(=O)Nc2ccccc23)cc1 | -19%[44.1 µM]
CCN(Cc1cnn(CC)c1)C(=O)c1ccc(N2CC3CC(C2)[C@H]2CCCC(=O)N2C3)nc1 (stereo partly drawn) | 13%
Cc1nc2cccnc2n1CC1CCCN(C(=O)Nc2cccc(C(F)(F)F)c2)C1 (stereo not drawn) | 11µM*
CC(C)NC(=O)C1CCc2nnc(C(C)(C)C)n21 (stereo not drawn) | 15%[44.1 µM]
CN1CCCN(C(=O)CCc2ccccc2)c2ccccc21 | i
COc1ccc(NS(=O)(=O)c2cc3c(cc2C)NC(=O)CO3)c(OC)c1 | 4%
Cn1nccc1-c1cc2c(cn1)CN(Cc1ccncc1)CCN2 | 31%[44.1 µM]
CN(Cc1ncc[nH]1)c1ccc(-c2nc(CCCc3ccccc3)no2)cn1 | 4.5µM*
CN(C)C(=O)c1cc(Br)cn2ccnc12 | 25%[44.1 µM]
CSc1ccc(CCNC(=O)c2ccc(-n3c(C)cc4c3CCC(C)C4)cc2)cc1 (stereo not drawn) | 42%[5.79 µM]
O=C(c1cnccn1)N1CCN2C(=O)N(C3CCOCC3)C[C@H]2C1 | 7%[44.1 µM]
CCOc1ccc(Nc2c(S(=O)(=O)c3ccc(C)cc3)cnc3ccccc23)cc1 | -14%
CN(Cc1ccccc1)C(=O)C[C@@H]1c2nc(NC(=O)CC(C)(C)C)sc2C[C@@H]2[C@](C)(CO)[C@H](O)CC[C@]21C | i
CCC(=O)N1CCc2c(C(=O)NCCOC)cccc21 | -10%
CCn1cc(C(=O)NCc2ccccc2Cl)c(=O)c2cc(S(=O)(=O)N3CCCCCC3)ccc21 | -17%
COc1cc(=O)n2c(c1C(=O)Nc1cccc(Cl)c1F)CCCC2 | 79%
Cc1ccc(C(=O)NCc2nnc3c(-c4nc(C5CC5)no4)cccn23)cc1C | -13%
